Consider 16 compounds from PubChem BioAssay (NCI).

Common to all, as to experiment: NCI-60 one-dose screen, 48 h (100 = growth as untreated, 0 = no growth, -100 = all killed)
Conditions in all cases: 10 µM unless noted

Assay [1] concerns SR leukemia.
The subject of assay [2] is RPMI-8226 leukemia.
Assay [3] has as its system OVCAR-8 ovarian.
The subject of assay [4] is OVCAR-5 ovarian.
Assay [5] deals with SK-OV-3 ovarian.
The subject of assay [6] is IGROV1 ovarian.
For assay [7], the system named is OVCAR-3 ovarian.
In assay [8] the test system is NCI/ADR-RES ovarian.
Assay [9] deals with HS 578T breast.
Assay [10] relates to OVCAR-4 ovarian.

The structures appear in SMILES notation. Compounds without any hit were thinned out: in the full panel of roughly 83,000, 20% have a hit.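 Values shown are percent growth following 48 h exposure of cells in 96-well plates to a single concentration of compound; below 10 was considered active.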 Unmarked numbers belong to inactive results. Calls of active or inactive are those of the source.

As for `Cc1ccc([C@@H]2C[C@H](O)Cc3ccccc3N2)s1`, the growth in assay [1] was 96.4%; in assay [2], 102%; in [3], 99.1%; in [4], 97.7%; in assay [5] it was 98.6%; in assay [6], 100%. The growth in [7] was 111%; in [8], 104%.

Regarding `N#CCCCCCCCCCCC#N`, the growth in assay [1] is 118%; in [2], 94.9%; in assay [3] it was 100%; in assay [4] it was 99.6%; in [5], 109%; in assay [7], 125%. For the same compound, the growth in [8] was 98.3%.

In the case of `Cc1cc2cn3c4ccc(O)cc4nc(N)c3c2cc1C`, the growth in assay [1] is -23.5% (active); in assay [2] it was -20.1% (active); in [3], 5.39% (active); in assay [4], 28.9%; in [6], 3% (active); in assay [7], 16.5%. In addition, the values for the growth in assay [9] and in assay [8] were -16.3% (active) and 9.17% (active), respectively.

Take `CCN(CC)c1ccc2nc3ccc(N=Nc4ccc(O)cc4)cc3[n+](-c3ccccc3)c2c1`: the growth was 49% in assay [1]; 30.6% in assay [2]; 56.8% in assay [3]; 113% in assay [4]; 89.7% in assay [5]; 8.59% (active) in [6]. Besides, the figures for the growth in [7] and in assay [8] were -15.4% (active) and 101%, respectively.

Turning to `CCCCCCCCC/C(=N\NC(=O)c1ccncc1)c1ccc(O)c(O)c1O`, the growth is 6.56% (active) in assay [1]; 27.1% in assay [2]; 13.8% in assay [3]; 48.6% in [4]; 24.3% in assay [5]; 24.9% in assay [6]. In addition, the growth is 25.6% in assay [7] and 7.59% (active) in assay [8].

Turning to `Cc1ccc2c(c1)C(=O)CCS2`, the growth in [1] is 118%; in [2] it was 100%; in assay [3] it was 100%; in assay [4], 97.5%; in [5] it was 95%; in assay [6], 104%. For the same compound, the growth in [7] was 115%; in [8], 111%.

In the case of `CC1=C[C@@H]2c3c(c(O)c(O)c4oc5cc(O)cc(O)c5c(=O)c34)[C@@H](c3cc(O)c(O)c4oc5cc(O)cc(O)c5c(=O)c34)[C@@H]2C(C)(C)C1`, the growth in assay [1] was 4.52% (active); in assay [2], -4.75% (active); in [3], 7.34% (active); in [4], 19.6%; in assay [10], 22.3%; in [6], 12.9%. The growth was 8.08% (active) in [9] and 68.8% in [8].

With `O=C(C(=O)N1CCOCC1)c1ccc(O[C@H]2O[C@H](CO)[C@@H](O)[C@H](O)[C@@H]2O)cc1`, the growth in assay [1] is 94.6%; in assay [2] it was 96.8%; in [3], 109%; in assay [10] it was 105%; in assay [5], 106%; in assay [6], 106%. The growth in assay [7] was 121%; in assay [9] it was 183%; in assay [8], 105%.

Regarding `N#Cc1ccc(NC2c3ccccc3CC2O)cc1` (stereo unspecified), the growth in assay [1] was 99.3%; in assay [2], 96.3%; in assay [3] it was 122%; in assay [4] it was 113%; in [5], 106%; in assay [6] it was 116%. Besides, the growth in [7] is 129%; in assay [8] it was 115%.

Turning to `Nc1nc2cc(O)ccc2n2cc3c(F)cccc3c12`, the growth is 10.8% in assay [1]; 53.7% in assay [2]; 26.5% in assay [3]; 38.7% in [4]; -4.95% (active) in [10]; 30% in assay [7]. In addition, the growth in assay [9] is -21.4% (active); in assay [8], 15.8%.

Take `CCOC(=O)CCCCCCCCC(=O)OCC`: the growth in assay [1] was 106%; in assay [2], 108%; in assay [3], 106%; in assay [10], 111%; in assay [5] it was 106%; in assay [6] it was 105%. The growth in [7] is 106%; in [9], 110%; in [8], 101%.

For the compound `O=C(N/N=C\c1ccc(Cl)cc1)C(=O)N/N=C\c1ccc(Cl)cc1`, the growth in assay [1] was 90.7%; in [2], 95.7%; in assay [3], 102%; in assay [4] it was 105%; in assay [5], 92.4%; in [6], 88.7%. For the same compound, the growth in assay [7] was 123%; in [8] it was 104%.

In the case of `COC1NC(Cl)=C(C#N)C(C#N)(C#N)C1(C)C` (stereo unspecified), the growth is 98.7% in [1]; 127% in [2]; 107% in assay [3]; 111% in assay [10]; 113% in assay [5]; -21.4% (active) in assay [6]. The growth is 123% in [7], 104% in [9] and 120% in [8].

Turning to `O=C1CSC(c2ccccc2Cl)N1c1nnc(-c2ccncc2)o1` (stereo unspecified), the growth is 96% in [1]; 86% in [2]; 103% in assay [3]; 94.1% in assay [4]; 97.8% in [10]; 89% in assay [6]. Besides, the growth in [9] was 109%; in assay [8], 92.3%.

As to `CCOC(=O)CSSCC(=O)OCC`, the growth is 88.7% in assay [1]; 98.6% in assay [2]; 101% in assay [3]; 108% in [4]; 102% in assay [5]; 110% in assay [6]. In addition, the growth in assay [7] and in [8] was 110% each time.

As for `N=C(N)c1ccc(-c2ccc(-c3cc(Cl)cc(Cl)c3)s2)cc1`, the growth is -16.6% (active) in assay [1]; -48.9% (active) in [2]; -12.5% (active) in [3]; -66.1% (active) in assay [10]; -78.6% (active) in assay [5]; -73.8% (active) in assay [6]. For the same compound, the results for the growth in assay [7], in assay [9] and in assay [8] were -83.4% (active), -46.8% (active) and -47.4% (active), respectively.
